Source: PubChem (National Center for Advancing Translational Sciences (NCATS))
This is a sample that favours compounds with a hit; in the whole collection about 18% have one here.
CtBP-E1A blk – CtBP/E1A binding inhibition. actives 0.49% (n = 340,000). AlphaScreen GST-E1A/His-CtBP binding, 1536-well; hits give low values. activity change, % (concentration not given with the values); in the data active = activity change below about -65%; inconclusive = mostly about -30% to -63%
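In 5 uL wells, 23 nL compound meets equimolar GST-E1A and His-CtBP (5X stock 125 nM each) for 2 h, 37 °C. Beads (5X, 50 ug/mL) then 1 h, 37 °C, dark.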
TDP1 cell CPT – growth inhibition of DT40 Tdp1-/-;hTDP1 cells with camptothecin (screen for TDP1 inhibitors); chicken DT40 Tdp1-/-;hTDP1 cells + 20 nM CPT, ATP luminescence, 48 h; Potency, µM (titrated, usually from 46.2 µM), usual class: inhibitors; actives 12% (n = 420,000); AID 686979; also: nearly all actives have a fitted effect of over 55% in size
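Chicken DT40 Tdp1-/- cells complemented with human TDP1, 400 cells/well, exposed to compounds plus 20 nM camptothecin for at least 48 h at 37 C; viability read as ATP content by CellTiter-Glo luminescence.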
Six1-Eya2 inh – Six1/Eya2 interaction inhibition; actives 0.56% (n = 360,000); activity change, % (test concentration not listed); AlphaScreen GST-Six1/His-Eya2 binding, biochemical; hits give low values; AID 651725; Q15475+O00167; in the data active = activity change below about -65%; inconclusive = mostly about -30% to -63%
Target sequence (O00167 whole entry, looked up): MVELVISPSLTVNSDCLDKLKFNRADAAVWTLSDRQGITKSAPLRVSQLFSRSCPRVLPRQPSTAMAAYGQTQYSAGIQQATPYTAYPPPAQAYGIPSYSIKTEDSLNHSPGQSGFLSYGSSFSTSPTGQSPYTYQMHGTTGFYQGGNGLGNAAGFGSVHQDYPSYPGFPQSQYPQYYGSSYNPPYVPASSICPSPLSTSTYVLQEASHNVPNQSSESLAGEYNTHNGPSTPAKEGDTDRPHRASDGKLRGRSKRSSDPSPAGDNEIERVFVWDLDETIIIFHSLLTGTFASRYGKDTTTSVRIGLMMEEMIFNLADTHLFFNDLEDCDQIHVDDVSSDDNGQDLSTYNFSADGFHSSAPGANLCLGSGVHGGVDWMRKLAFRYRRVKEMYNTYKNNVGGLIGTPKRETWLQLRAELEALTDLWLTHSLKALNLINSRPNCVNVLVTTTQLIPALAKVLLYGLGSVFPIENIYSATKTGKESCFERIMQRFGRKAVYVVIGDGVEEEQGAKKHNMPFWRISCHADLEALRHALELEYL
Target sequence (Q15475 whole entry, looked up): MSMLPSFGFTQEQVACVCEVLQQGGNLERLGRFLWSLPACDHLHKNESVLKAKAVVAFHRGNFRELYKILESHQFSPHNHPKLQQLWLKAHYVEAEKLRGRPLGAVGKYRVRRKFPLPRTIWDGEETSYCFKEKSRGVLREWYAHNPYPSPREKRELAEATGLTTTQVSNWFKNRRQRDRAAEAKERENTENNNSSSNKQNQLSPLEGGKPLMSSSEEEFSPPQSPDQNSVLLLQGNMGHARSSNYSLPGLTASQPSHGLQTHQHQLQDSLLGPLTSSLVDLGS
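Homogeneous AlphaScreen proximity assay pairing GST-Six1 with His-tagged Eya2 (added as 5X mix: 250 nM and 500 nM) in 50 mM Tris pH 8.0, 300 mM NaCl, 1 mM TCEP. Glutathione donor and nickel acceptor beads; 1 h, 37 °C, dark.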
DT40 TDP1 no CPT – qHTS for Inhibitors of human tyrosyl-DNA phosphodiesterase 1 (TDP1): qHTS in cells in absence of CPT. actives 15% (n = 420,000). DT40 Tdp1-/- hTDP1 cells, no CPT, ATP luminescence, 48 h. Potency, µM (top dose mostly 46.2 µM), usual class: inhibitors; also: nearly all actives have a fitted effect of over 55% in size
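Cells were dispensed at 400 per well, compounds added by pin tool, plates incubated ≥48 hr at 37 °C, then CellTiter-Glo added for 30 min at room temperature before luminescence reading. Line: DT40 Tdp1-/- complemented with hTDP1; camptothecin omitted.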
IL1B secr inh – inflammasome signaling inhibition, IL-1 beta readout. THP-1 LPS/ATP IL-1B secretion, AlphaLISA, 16 h; hits give low values. activity change, % at 57.5 µM. actives 4.7% (n = 360,000). AID 743279; in the data active = activity change below about -50%; inconclusive = mostly about -30% to -49%
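THP-1 cells pretreated 1 hr with compounds (up to 57.5 uM final), then stimulated with LPS (250 ng/mL final) plus ATP (1.25 mM final); secreted IL-1B measured by AlphaLISA after 16 hr, decreased signal indicating inhibition.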
TDP1 block – inhibitors of human tyrosyl-DNA phosphodiesterase TDP1; recombinant TDP1, AlphaScreen DNA substrate cleavage; actives 0.28% (n = 350,000); Q9NUW8; Potency, µM (titrated, usually from 130 µM), actives largely listed as inhibitors; AID 485290; also: nearly all actives have a fitted effect of over 40% in size
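Signal: AlphaScreen proximity between streptavidin donor and anti-FITC acceptor beads on intact substrate. Reaction: Tdp1 1 nM, substrate 15 nM final, 5 min RT after 15 min compound preincubation.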
Each line names hits and unclear results; the compound was inactive in the other large screens; ! = a repeat was not active. Unless noted, calls follow the shape of the dose curve; as a rule, active = well fitted curve in the direction sought with a large enough effect; inconclusive = small, poorly fitted or top-dose-only effect, or another doubt; inactive = no such curve, though single readings can be large; an effect the other way counts as inactive or inconclusive.

COc1ccc(OC)c(C2=NO[C@@H]3C(=O)N(c4cc(Cl)ccc4OC)C(=O)[C@H]23)c1	none
Cc1ccc(CNC(=O)c2ccc(NC(=O)c3nsc4ccccc34)cc2)cc1	none (no result: CtBP-E1A blk, Six1-Eya2 inh, IL1B secr inh)
CC(C)CC1C(=O)N(Cc2cn(CCC3OCCCO3)nn2)CCS(=O)(=O)N1Cc1ccc(-c2cccc(N(C)C)c2)cc1 (centres undefined)	none (no result: TDP1 block)
COc1ccc(Cn2c(C)nnc2-c2cnn(C)c2N)cc1OC	none
COc1ccccc1C1CCN(Cc2c(C)[nH]c3ccccc23)CC1	TDP1 cell CPT 4.61µM, DT40 TDP1 no CPT 5.8µM (no result: IL1B secr inh)
O=C(NCc1cccc(Cl)c1)c1ccncc1	none
CCOc1ccc(-c2nc(SCC(=O)NCCCOC)c(-c3ccccc3)[nH]2)cc1	TDP1 cell CPT inconclusive, DT40 TDP1 no CPT inconclusive (no result: CtBP-E1A blk, Six1-Eya2 inh, IL1B secr inh)
Cn1c(N=NC(=O)c2ccccc2)c(O)c2ccccc21	CtBP-E1A blk inconclusive, TDP1 cell CPT inconclusive, Six1-Eya2 inh inconclusive, DT40 TDP1 no CPT 23µM
CCN1C(=O)c2ccccc2S(=O)(=O)c2ccc(C(=O)NCc3ccccc3OC)cc21	TDP1 cell CPT inconclusive, DT40 TDP1 no CPT inconclusive (no result: CtBP-E1A blk, Six1-Eya2 inh, IL1B secr inh)
CCc1ccc(Sc2cc(C(=O)NCCCN3CCC(C)CC3)c3ccccc3n2)cc1	TDP1 cell CPT 16µM, DT40 TDP1 no CPT 16µM (no result: CtBP-E1A blk, Six1-Eya2 inh, IL1B secr inh)
CCOc1ccc(N(CC(=O)NCCSc2ccccn2)S(=O)(=O)c2ccc(Cl)cc2)cc1	TDP1 cell CPT inconclusive, DT40 TDP1 no CPT inconclusive
O=C(Nc1ccccc1)Nc1ccccc1	TDP1 cell CPT 18µM!, DT40 TDP1 no CPT inconclusive
Cc1ccc(C2CC(=O)Nc3cc4c(cc32)OCCO4)cc1 (centres undefined)	none (no result: CtBP-E1A blk, Six1-Eya2 inh, IL1B secr inh)
O=c1oc(-c2ccccc2Cl)nc2ccsc12	TDP1 cell CPT inconclusive, DT40 TDP1 no CPT 15µM
CC(O)(c1ccccc1)c1nc(-c2cccc(C#N)c2)cs1 (centres undefined)	TDP1 cell CPT inconclusive, DT40 TDP1 no CPT inconclusive (no result: TDP1 block)
Cc1ccc2c(CC(=O)OCc3cc(=O)n4c(n3)sc3ccccc34)coc2c1	TDP1 block 25µM
CCN(CC)S(=O)(=O)c1ccc(N2CCOCC2)c(NC(=O)c2cc(=O)[nH]c3ccccc23)c1	none
C=CCn1c(SCC(=O)N2CCOCC2)nc2sc(C)c(C)c2c1=O	none
O=S(=O)(Nc1ccccn1)c1ccc(C(F)(F)F)cc1Cl	none
Cc1cccc(NC(=O)C2CCCN(S(=O)(=O)c3cccc4cccnc34)C2)c1 (centres undefined)	TDP1 cell CPT 18µM, DT40 TDP1 no CPT 23µM
Fc1ccc(/C=N/NC(=S)Nc2cccnc2)cc1F	TDP1 cell CPT inconclusive, DT40 TDP1 no CPT inconclusive
CSc1ccc(-c2ccc(C(=O)NCC3CCCO3)c(N3CCC(O)CC3)n2)cc1 (centres undefined)	none (no result: CtBP-E1A blk, Six1-Eya2 inh, IL1B secr inh, TDP1 block)
OCCNC(=S)NC1CCCCC1	none
CCSC(=O)N1c2ccc(OC)cc2C=CC1C#N (centres undefined)	TDP1 cell CPT 0.0082µM, DT40 TDP1 no CPT 0.0052µM (no result: TDP1 block)
Cc1nc2c(cnn2-c2ccccc2Cl)c(=O)n1-c1ccc(C(C)C)cc1	TDP1 cell CPT inconclusive, DT40 TDP1 no CPT 20.6µM
Cc1ccc(C(=O)COC(=O)c2cc(Cl)nc3ccccc23)cc1C	none
N=C(N)S/C=C\C(=O)O	TDP1 cell CPT 16µM, DT40 TDP1 no CPT 16µM (no result: CtBP-E1A blk, Six1-Eya2 inh, IL1B secr inh)
Cc1ccc(-n2c(C)cc(C(=O)COc3cccnc3[N+](=O)[O-])c2C)cc1	TDP1 cell CPT 18.4µM, DT40 TDP1 no CPT 10.3µM
Cc1cc(C(=O)N2CCCC(C)(C(=O)NS(=O)(=O)C3CC3)C2)n(C(C)(C)C)n1 (centres undefined)	TDP1 cell CPT 8.2µM, DT40 TDP1 no CPT 5.2µM (no result: TDP1 block)
COc1cc(/C=N/OCC(=O)Nc2cc(C)cc(C)c2)ccc1OCc1ccc(Cl)cc1	TDP1 cell CPT inconclusive, DT40 TDP1 no CPT 13µM
Cc1ccc(CCNS(=O)(=O)c2ccc3c(c2)NC(=O)C(C)C(=O)N3)cc1 (centres undefined)	DT40 TDP1 no CPT 23.1µM (no result: TDP1 block)
